Structures are written as SMILES. Results filed as inconclusive are left out. Where a structure was tested more than once in an assay, its records may differ in their call. Active and inactive are the calls of the source. How the source made its calls: active means hit-call score of the fitted dose curve at least 0.9, where 1 is the maximum; inconclusive means response in the unintended direction; inactive means score below 0.9.

The term AC50 denotes the midpoint of the concentration-response curve, whichever way the signal moves.

Assay [1] in a line: ATG_M_19_XSP1: Attagene TRANS-FACTORIAL Multi-Species (XSP1) HepG2 Assay for M19 Transcription Factor (Internal Marker) (AID 2283798). The method, boiled down:
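Readout is reporter mRNA induction quantified via RT-PCR, 6-FAM labeling, HpaI digestion and capillary electrophoresis, fitted in the positive direction versus DMSO baseline. Transfected HepG2 cells exposed 24 h, medium including 3 nM 6-alpha-fluorotestosterone.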

For assay [2], the system named is zebrafish Peroxisome Proliferator-activated Receptor gamma (PPARg), gene 557037. The assay is described as follows: ATG_zfPPARg_XSP1: Attagene TRANS-FACTORIAL Multi-Species (XSP1) HepG2 Assay for zebrafish Peroxisome Proliferator-activated Receptor gamma (PPARg) (AID 2283801). The method, boiled down: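 Trans-activation readout of chimeric zebrafish PPARg–GAL4 in transiently transfected human HepG2 cells, 24 h chemical exposure (medium includes 3 nM 6-alpha-fluorotestosterone). Reporter transcripts measured by RT-PCR and capillary electrophoresis, fitted as gain over DMSO.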

Assay [3] deals with Nuclear receptor subfamily 1 group I member 2 (Mus musculus) (UniProt O54915). The assay is described as follows: ATG_mPXR_XSP1: Attagene TRANS-FACTORIAL Multi-Species (XSP1) HepG2 Assay for mouse Pregnane X Receptor (PXR) (AID 2283803). The method, boiled down: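 Transiently transfected HepG2 cells expressing a receptor-Gal4 chimera drive a GAL4-UAS reporter; 3 nM 6-alpha-fluorotestosterone included. Reporter mRNA read 24 h post-dose by RT-PCR and capillary electrophoresis; gain of signal relative to DMSO.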
Nuclear receptor subfamily 1 group I member 2 (Mus musculus), sequence (O54915 whole entry, looked up, the tested form may be a part): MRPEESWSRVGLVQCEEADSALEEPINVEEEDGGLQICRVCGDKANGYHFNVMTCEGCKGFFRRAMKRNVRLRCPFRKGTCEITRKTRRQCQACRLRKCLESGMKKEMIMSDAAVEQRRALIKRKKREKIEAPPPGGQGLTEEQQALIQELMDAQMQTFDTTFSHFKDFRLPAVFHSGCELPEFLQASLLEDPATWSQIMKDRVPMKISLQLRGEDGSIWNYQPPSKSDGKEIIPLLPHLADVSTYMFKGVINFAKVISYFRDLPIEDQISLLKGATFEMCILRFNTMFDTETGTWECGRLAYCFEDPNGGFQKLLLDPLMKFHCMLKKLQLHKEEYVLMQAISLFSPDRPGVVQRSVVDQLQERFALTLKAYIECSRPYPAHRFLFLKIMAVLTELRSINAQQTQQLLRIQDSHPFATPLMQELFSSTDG

Assay [4] has as its target frog Thyroid hormone Receptor alpha (TRa), thra-a (gene 397942) (UniProt P15204). The experiment in a line: ATG_frTRa_XSP1: Attagene TRANS-FACTORIAL Multi-Species (XSP1) HepG2 Assay for frog Thyroid hormone Receptor alpha (TRa) (AID 2283804). The method, boiled down:
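Reporter transcript induction, measured by RT-PCR with 6-FAM labelling and capillary electrophoresis, 24 hr after dosing transiently transfected HepG2 cells expressing a frog TRa-GAL4 fusion; medium contained 3 nM 6-alpha-fluorotestosterone; increase over DMSO scored.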

Assay [5] deals with turtle Thyroid Hormone Receptor, alpha (TRa), gene 101949057. The experiment in a line: ATG_trTRa_XSP1: Attagene TRANS-FACTORIAL Multi-Species (XSP1) HepG2 Assay for turtle Thyroid Hormone Receptor, alpha (TRa) (AID 2283806). The method in brief:
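After 24 h chemical exposure, reporter transcripts were measured by RT-PCR with fluorescent primer extension, HpaI digestion and capillary electrophoresis. Cells were transiently transfected HepG2 expressing exogenous NR-Gal4 chimeras; medium contained 3 nM 6-alpha-fluorotestosterone; fitted upward relative to DMSO.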

For assay [6], the target named is zebrafish Thyroid Hormone Receptor alpha (TRa), thraa (gene 30670) (UniProt Q98867). The experiment in a line: ATG_zfTRa_XSP1: Attagene TRANS-FACTORIAL Multi-Species (XSP1) HepG2 Assay for zebrafish Thyroid Hormone Receptor alpha (TRa) (AID 2283807). The method in brief:
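Reporter transcripts driven by a chimeric zebrafish TRa–Gal4 protein were measured by RT-PCR with fluorescent labelling and capillary electrophoresis. These came from transiently transfected HepG2 cells after 24 h chemical exposure, with 3 nM 6-alpha-fluorotestosterone added; baseline was DMSO.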

For assay [7], the system named is turtle Estrogen Receptor (ERa), gene 101933533. The experiment in a line: ATG_trERa_XSP2: Attagene TRANS-FACTORIAL Multi-Species (XSP2) HepG2 Assay for turtle Estrogen Receptor (ERa) (AID 2283812).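 Further: actives raise reporter signal above DMSO so AC50 reflects agonist activity.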 The method, boiled down: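 Readout is reporter mRNA quantified by RT-PCR with capillary electrophoresis after 24 h compound exposure, increase relative to DMSO. Uses transiently transfected human HepG2 liver cells carrying a chimeric turtle ERa-Gal4 receptor driving GAL4-UAS reporters.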

Assay [8] concerns the target GAL4 Transcription Factor (Internal Marker), GAL4 (gene 855828) (UniProt P04386). The assay is described as follows: ATG_GAL4_XSP2: Attagene TRANS-FACTORIAL Multi-Species (XSP2) HepG2 Assay for GAL4 Transcription Factor (Internal Marker) (AID 2283814).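 Further: GAL4 reporter mRNA background control in MRTU transfected cells not a receptor target.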 The method, boiled down:
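Background-control readout: gain-of-signal fitted against DMSO. After 24 h exposure of transfected HepG2 (MRTU, GAL4-UAS reporters; 3 nM 6-alpha-fluorotestosterone, 1.5 nM norgestrel present), transcripts quantified by RT-PCR and capillary electrophoresis fluorescence.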

The subject of assay [9] is turtle Androgen Receptor (AR), gene 101947425. The assay is described as follows: ATG_trAR_XSP2: Attagene TRANS-FACTORIAL Multi-Species (XSP2) HepG2 Assay for turtle Androgen Receptor (AR) (AID 2283815). The method in brief:
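Reporter transcripts were quantified via RT-PCR and capillary electrophoresis and fitted upward against DMSO. Transiently transfected human HepG2 cells carrying NR-Gal4 chimeras were exposed 24 h, with 3 nM 6-alpha-fluorotestosterone plus 1.5 nM norgestrel added.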

Assay [10] can be described thus: ATG_M_06_XSP1: Attagene TRANS-FACTORIAL Multi-Species (XSP1) HepG2 Assay for M06 Transcription Factor (Internal Marker) (AID 2283790). The method in brief:
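This background-control readout tracks M06 reporter mRNA, measured by RT-PCR and capillary electrophoresis. HepG2 cells transiently carrying the GAL4-UAS reporter panel were dosed for 24 h with 3 nM 6-alpha-fluorotestosterone added for partial AR stimulation; increases were scored relative to DMSO.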

Assay [11] in a line: ATG_M_61_XSP1: Attagene TRANS-FACTORIAL Multi-Species (XSP1) HepG2 Assay for M61 Transcription Factor (Internal Marker) (AID 2283797). The method, boiled down:
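Background-control readout: reporter transcripts measured by RT-PCR and capillary electrophoresis 24 h after dosing transiently transfected HepG2 multi-reporter cells, with 3 nM 6-alpha-fluorotestosterone present. Fitted in the positive direction relative to DMSO.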

Assay [12] concerns the target Peroxisome proliferator-activated receptor gamma (Homo sapiens) (UniProt P37231). The experiment in a line: ATG_hPPARg_XSP1: Attagene TRANS-FACTORIAL Multi-Species (XSP1) HepG2 Assay for human Peroxisome Proliferator-activated Receptor gamma (PPARg) (AID 2283800). The method in brief: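 Reporter mRNA induction, measured by RT-PCR with capillary electrophoresis 24 h after dosing, scored as gain over DMSO. Transfected HepG2 cells express exogenous NR-Gal4 chimeras driving GAL4-UAS reporters; medium includes 3 nM 6-alpha-fluorotestosterone.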

Assay [13] has as its target mouse Peroxisome Proliferator-activated Receptor gamma (PPARg), Pparg (gene 19016) (UniProt P37238). The experiment in a line: ATG_mPPARg_XSP1: Attagene TRANS-FACTORIAL Multi-Species (XSP1) HepG2 Assay for mouse Peroxisome Proliferator-activated Receptor gamma (PPARg) (AID 2283802). The method, boiled down:
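Readout is reporter mRNA induction, measured by RT-PCR with 6-FAM labelling, HpaI digestion and capillary electrophoresis, 24 h post-dose relative to DMSO. Transient multi-reporter transfection of human HepG2 with mouse PPARg–GAL4 fusion; 3 nM 6-alpha-fluorotestosterone included.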

Assay [14] addresses human Thyroid hormone Receptor beta (TRb), THRB (gene 7068) (UniProt P10828). The assay is described as follows: ATG_hTRb_XSP1: Attagene TRANS-FACTORIAL Multi-Species (XSP1) HepG2 Assay for human Thyroid hormone Receptor beta (TRb) (AID 2283808). The method in brief: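 Readout is reporter mRNA induction measured by RT-PCR, fluorescent labelling and capillary electrophoresis, fitted upward relative to DMSO. Transiently transfected human HepG2 cells expressing NR-Gal4 chimeras were dosed for 24 h, medium containing 3 nM 6-alpha-fluorotestosterone.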

Assay [15] addresses zebrafish Thyroid Hormone Receptor beta (TRb), thrb (gene 30607) (UniProt Q9PVE4). The experiment in a line: ATG_zfTRb_XSP1: Attagene TRANS-FACTORIAL Multi-Species (XSP1) HepG2 Assay for zebrafish Thyroid Hormone Receptor beta (TRb) (AID 2283809). The method, boiled down:
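HepG2 cells transiently transfected with multiplexed GAL4-UAS reporter units expressing chimeric zebrafish TRb–Gal4. Dosed 24 h with 3 nM 6-alpha-fluorotestosterone present; reporter mRNA measured by RT-PCR, HpaI digestion and capillary electrophoresis; gain of signal versus DMSO.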

Assay [16] in a line: ATG_M_06_XSP2: Attagene TRANS-FACTORIAL Multi-Species (XSP2) HepG2 Assay for M06 Transcription Factor (Internal Marker) (AID 2283811).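 Further: hits are increases in signal above the DMSO baseline.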 The method in brief: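 Internal-marker reporter transcript, quantified by RT-PCR, 6-FAM labelling, HpaI digestion and capillary electrophoresis, 24 hours after dosing transfected HepG2 cells with 3 nM 6-alpha-fluorotestosterone and 1.5 nM norgestrel present; DMSO baseline.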

Assay [17] has as its target Estrogen receptor beta (Homo sapiens) (UniProt Q92731). The experiment in a line: ATG_hERb_XSP2: Attagene TRANS-FACTORIAL Multi-Species (XSP2) HepG2 Assay for human Estrogen Receptor (ERb) (AID 2283813).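 Further: actives raise reporter mRNA above DMSO so AC50 reflects agonist induction.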 The method in brief: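 Transient TRANS reporter system in HepG2: after 24 h of chemical, RNA is reverse-transcribed, reporter cDNA amplified, FAM-labelled and sized by capillary electrophoresis. Induction of the human ERb-Gal4 reporter is measured relative to DMSO.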

The target of assay [18] is human Thyroid hormone Receptor alpha (TRa), THRA (gene 7067) (UniProt P10827). The assay is described as follows: ATG_hTRa_XSP1: Attagene TRANS-FACTORIAL Multi-Species (XSP1) HepG2 Assay for human Thyroid hormone Receptor alpha (TRa) (AID 2283805). The method in brief:
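Reporter transcripts from the human TRa-Gal4 TRANS unit quantified by RT-PCR, fluorescent labeling and capillary electrophoresis after 24 hours of chemical exposure in transfected HepG2 cells; medium contains 3 nM 6-alpha-fluorotestosterone. Positive direction fit against DMSO.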

Assay [19] is described as follows: ATG_XTT_Cytotoxicity_XSP1: Cytotoxicity Assessment in the Attagene TRANS-FACTORIAL Multi-Species (XSP1) HepG2 Assay (AID 2283810). The method in brief: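 XTT viability readout taken at 24 hours post-dosing in HepG2 liver cells co-treated with 3 nM 6-alpha-fluorotestosterone. Signal loss relative to DMSO controls reflects cytotoxicity.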
Assay [20] is described as follows: ATG_M_32_XSP1: Attagene TRANS-FACTORIAL Multi-Species (XSP1) HepG2 Assay for M32 Transcription Factor (Internal Marker) (AID 2283799). The method, boiled down:
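Reporter transcripts from the M32 internal-control unit measured by RT-PCR, FAM labelling, HpaI digestion and capillary electrophoresis after 24 h compound exposure of transfected HepG2, 3 nM 6-alpha-fluorotestosterone included; DMSO baseline, positive-direction fit.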

GAL4 Transcription Factor (Internal Marker), GAL4 (gene 855828), sequence (P04386 whole entry, looked up, the tested form may be a part): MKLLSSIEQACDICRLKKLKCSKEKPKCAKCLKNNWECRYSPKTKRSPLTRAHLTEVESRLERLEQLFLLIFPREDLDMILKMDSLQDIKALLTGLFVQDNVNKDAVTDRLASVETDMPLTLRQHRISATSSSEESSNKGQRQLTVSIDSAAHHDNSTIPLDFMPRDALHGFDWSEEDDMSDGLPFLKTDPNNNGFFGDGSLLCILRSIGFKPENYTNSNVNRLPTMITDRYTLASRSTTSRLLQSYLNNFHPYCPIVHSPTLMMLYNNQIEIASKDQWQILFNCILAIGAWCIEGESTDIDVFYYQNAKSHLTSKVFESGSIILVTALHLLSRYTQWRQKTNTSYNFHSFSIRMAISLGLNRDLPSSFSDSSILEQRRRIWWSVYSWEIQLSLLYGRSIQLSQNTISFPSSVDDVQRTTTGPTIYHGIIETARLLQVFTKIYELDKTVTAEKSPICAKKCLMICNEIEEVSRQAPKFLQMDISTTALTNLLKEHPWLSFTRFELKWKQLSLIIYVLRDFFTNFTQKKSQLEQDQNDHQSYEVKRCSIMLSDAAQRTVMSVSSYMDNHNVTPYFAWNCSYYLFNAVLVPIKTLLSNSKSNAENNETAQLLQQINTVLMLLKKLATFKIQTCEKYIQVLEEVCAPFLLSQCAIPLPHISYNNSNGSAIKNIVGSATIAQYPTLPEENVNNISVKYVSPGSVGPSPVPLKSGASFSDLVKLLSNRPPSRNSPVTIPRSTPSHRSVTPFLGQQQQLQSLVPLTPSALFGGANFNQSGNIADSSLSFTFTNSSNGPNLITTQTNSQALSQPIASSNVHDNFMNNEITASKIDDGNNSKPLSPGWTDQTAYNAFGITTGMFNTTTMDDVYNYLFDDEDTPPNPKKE
human Thyroid hormone Receptor beta (TRb), THRB (gene 7068), sequence (P10828 whole entry, looked up, the tested form may be a part): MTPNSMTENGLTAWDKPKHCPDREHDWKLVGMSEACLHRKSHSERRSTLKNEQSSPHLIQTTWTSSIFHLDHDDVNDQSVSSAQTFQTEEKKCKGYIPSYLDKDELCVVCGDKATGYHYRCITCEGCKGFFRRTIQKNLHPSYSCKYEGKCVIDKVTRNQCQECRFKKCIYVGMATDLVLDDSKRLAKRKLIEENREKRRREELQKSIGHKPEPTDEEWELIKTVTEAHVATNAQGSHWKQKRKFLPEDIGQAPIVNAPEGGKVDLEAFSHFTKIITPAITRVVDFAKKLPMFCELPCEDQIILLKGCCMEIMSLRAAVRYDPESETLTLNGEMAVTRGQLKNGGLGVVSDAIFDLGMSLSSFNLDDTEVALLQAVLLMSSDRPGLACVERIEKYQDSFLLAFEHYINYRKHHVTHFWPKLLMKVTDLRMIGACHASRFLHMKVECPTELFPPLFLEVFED
Peroxisome proliferator-activated receptor gamma (Homo sapiens), sequence (P37231 whole entry, looked up, the tested form may be a part): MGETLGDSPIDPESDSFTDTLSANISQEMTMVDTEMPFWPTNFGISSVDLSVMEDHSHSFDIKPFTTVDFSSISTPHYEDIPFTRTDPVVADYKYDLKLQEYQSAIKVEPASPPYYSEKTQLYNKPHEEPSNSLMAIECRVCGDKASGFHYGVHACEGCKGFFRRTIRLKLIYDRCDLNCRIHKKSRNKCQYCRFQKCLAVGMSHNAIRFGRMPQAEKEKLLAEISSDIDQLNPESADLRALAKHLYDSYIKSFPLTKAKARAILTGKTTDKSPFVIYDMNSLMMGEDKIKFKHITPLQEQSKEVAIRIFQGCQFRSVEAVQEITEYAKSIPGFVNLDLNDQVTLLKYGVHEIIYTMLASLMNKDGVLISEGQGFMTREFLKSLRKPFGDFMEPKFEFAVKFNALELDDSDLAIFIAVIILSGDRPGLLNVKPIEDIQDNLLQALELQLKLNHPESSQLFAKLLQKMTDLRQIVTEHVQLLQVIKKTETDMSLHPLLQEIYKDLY
mouse Peroxisome Proliferator-activated Receptor gamma (PPARg), Pparg (gene 19016), sequence (P37238 whole entry, looked up, the tested form may be a part): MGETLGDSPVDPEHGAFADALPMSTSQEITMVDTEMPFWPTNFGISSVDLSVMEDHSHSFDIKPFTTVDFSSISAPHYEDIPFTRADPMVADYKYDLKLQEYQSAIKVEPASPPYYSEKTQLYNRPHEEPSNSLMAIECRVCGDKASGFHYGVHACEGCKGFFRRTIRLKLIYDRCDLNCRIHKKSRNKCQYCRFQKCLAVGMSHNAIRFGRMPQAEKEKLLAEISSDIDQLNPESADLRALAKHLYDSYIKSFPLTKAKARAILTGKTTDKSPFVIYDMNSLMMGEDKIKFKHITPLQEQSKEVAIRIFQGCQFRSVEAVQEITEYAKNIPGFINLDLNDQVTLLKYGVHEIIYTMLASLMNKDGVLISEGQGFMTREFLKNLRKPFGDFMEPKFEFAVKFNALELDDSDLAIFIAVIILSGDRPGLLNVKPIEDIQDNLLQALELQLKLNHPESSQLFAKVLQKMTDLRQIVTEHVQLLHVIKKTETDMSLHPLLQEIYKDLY
frog Thyroid hormone Receptor alpha (TRa), thra-a (gene 397942), sequence (P15204 whole entry, looked up, the tested form may be a part): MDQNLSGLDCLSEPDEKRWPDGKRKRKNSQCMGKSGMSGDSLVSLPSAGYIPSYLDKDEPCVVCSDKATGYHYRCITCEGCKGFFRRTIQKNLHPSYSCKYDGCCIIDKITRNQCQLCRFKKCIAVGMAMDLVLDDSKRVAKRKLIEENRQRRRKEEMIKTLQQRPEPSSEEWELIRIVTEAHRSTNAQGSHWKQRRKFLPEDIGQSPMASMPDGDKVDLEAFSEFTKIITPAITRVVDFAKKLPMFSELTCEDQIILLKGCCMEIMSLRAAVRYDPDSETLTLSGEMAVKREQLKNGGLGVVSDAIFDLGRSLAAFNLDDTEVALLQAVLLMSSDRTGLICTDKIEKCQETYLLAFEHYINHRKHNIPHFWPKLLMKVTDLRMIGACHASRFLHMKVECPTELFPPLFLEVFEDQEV
Estrogen receptor beta (Homo sapiens), sequence (Q92731 whole entry, looked up, the tested form may be a part): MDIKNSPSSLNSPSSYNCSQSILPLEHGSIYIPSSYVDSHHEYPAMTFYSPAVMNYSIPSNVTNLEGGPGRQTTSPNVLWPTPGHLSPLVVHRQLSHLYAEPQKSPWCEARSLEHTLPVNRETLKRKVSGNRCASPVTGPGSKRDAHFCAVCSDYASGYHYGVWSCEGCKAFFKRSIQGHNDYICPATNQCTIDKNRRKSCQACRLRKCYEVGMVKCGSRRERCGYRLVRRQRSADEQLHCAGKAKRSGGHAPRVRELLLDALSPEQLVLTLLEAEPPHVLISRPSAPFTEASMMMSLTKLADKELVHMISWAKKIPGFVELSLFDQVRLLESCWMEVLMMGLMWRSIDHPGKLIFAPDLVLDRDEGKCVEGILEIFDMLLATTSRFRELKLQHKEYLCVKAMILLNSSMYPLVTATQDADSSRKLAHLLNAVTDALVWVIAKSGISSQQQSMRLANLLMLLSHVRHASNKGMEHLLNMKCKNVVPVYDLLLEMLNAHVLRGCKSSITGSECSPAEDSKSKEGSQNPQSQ
zebrafish Thyroid Hormone Receptor beta (TRb), thrb (gene 30607), sequence (Q9PVE4 whole entry, looked up, the tested form may be a part): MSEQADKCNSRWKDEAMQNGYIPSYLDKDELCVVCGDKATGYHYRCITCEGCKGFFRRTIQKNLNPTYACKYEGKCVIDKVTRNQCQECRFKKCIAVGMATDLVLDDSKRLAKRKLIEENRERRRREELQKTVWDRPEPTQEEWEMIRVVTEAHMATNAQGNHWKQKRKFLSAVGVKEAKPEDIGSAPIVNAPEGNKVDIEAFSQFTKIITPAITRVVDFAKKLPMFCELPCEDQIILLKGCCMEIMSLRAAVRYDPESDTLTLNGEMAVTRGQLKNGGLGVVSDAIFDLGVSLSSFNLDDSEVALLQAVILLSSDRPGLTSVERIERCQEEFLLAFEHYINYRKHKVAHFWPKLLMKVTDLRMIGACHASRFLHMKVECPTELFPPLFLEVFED
zebrafish Thyroid Hormone Receptor alpha (TRa), thraa (gene 30670), sequence (Q98867 whole entry, looked up, the tested form may be a part): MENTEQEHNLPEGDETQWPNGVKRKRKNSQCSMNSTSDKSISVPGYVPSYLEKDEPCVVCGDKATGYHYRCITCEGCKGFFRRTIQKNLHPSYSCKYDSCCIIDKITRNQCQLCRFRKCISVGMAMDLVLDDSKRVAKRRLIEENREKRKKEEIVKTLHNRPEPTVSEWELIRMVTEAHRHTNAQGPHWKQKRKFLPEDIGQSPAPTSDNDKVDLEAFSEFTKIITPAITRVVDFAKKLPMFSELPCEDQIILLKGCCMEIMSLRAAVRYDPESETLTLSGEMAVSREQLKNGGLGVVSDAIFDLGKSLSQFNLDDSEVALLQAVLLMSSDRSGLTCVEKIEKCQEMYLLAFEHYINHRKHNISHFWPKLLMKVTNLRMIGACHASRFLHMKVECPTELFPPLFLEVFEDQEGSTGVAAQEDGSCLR

Take `CC1(C)C(C=C(Cl)Cl)C1C(=O)OCc1cccc(Oc2ccccc2)c1` (configuration not stated): the outcome in [1], in assay [2], in [4], in [5], in [6] and in assay [8] was inactive. The outcome in [9] was inactive. Besides, the concentration at half-maximal activity (AC50) was 1.73 µM (active) in assay [3] and 42.3 µM (active) in [7].

As to `Oc1ccc(C(c2ccc(O)cc2)C(Cl)(Cl)Cl)cc1`, the outcome in [10], in assay [11], in assay [12], in assay [2], in assay [13] and in [3] was inactive. In addition, the outcome in assay [4], in [5], in assay [6], in assay [14], in assay [15] and in [16] was inactive. Also, the molecule was classed as inactive in assay [7], in assay [17] and in assay [8].

Regarding `O=C(c1ccc(O)cc1O)c1ccc(O)cc1O`, the call in assay [10], in assay [11], in assay [12], in assay [13], in assay [4] and in [18] was inactive. For the same molecule, the result in [6], in assay [14], in assay [15], in assay [19] and in assay [16] was inactive. Besides, the half-maximal activity concentration (AC50) in assay [7] is 2.86 µM (active); in assay [17], 1.32 µM (active).

As to `CSC(=O)c1cccc2nnsc12`, the outcome in [16], in assay [7] and in [8] was inactive.

Regarding `CC(C)(c1ccc(O)cc1)c1ccc(O)cc1`, the call in assay [10], in assay [11], in assay [13], in assay [3], in assay [4] and in [18] was inactive. Besides, the molecule was classed as inactive in [5], in assay [6], in assay [15] and in [16]. Moreover, in assay [7], the half-maximal activity concentration (AC50) was 0.189 µM (active).

As to `C#C[C@]1(O)CC[C@H]2[C@@H]3CCC4=CC(=O)CC[C@@H]4[C@H]3CC[C@@]21CC`, the outcome in [4], in assay [5], in assay [6], in [14], in assay [15] and in assay [16] was inactive. For the same molecule, the molecule was classed as inactive in [7], in assay [8] and in [9]. Besides, the half-maximal activity concentration (AC50) in assay [7] is 0.522 µM (active).

Take `CCCCC(CC)CN1C(=O)C2C3C=CC(C3)C2C1=O` (configuration not stated): the molecule was classed as inactive in [1], in [20], in assay [2], in assay [15], in [19] and in [7]. The molecule was classed as inactive in [17] and in assay [8]. Besides, the AC50 in assay [12] was 15.5 µM (active); in assay [13] it was 27.7 µM (active); in [3], 0.845 µM (active).

The record behind these values is PubChem BioAssay (EPA / NIEHS).
